# Reference: PubChem BioAssay (NCATS)
# Records with an inconclusive call do not appear. Entries that show only a call come without a potency. Values without a mark were called inactive. Activity calls are given as the source filed them. The call rests on the fitted dose curve; in most records, active means well fitted curve in the direction sought with a large enough effect; inconclusive means small, poorly fitted or top-dose-only effect, or another doubt; inactive means no such curve, though single readings can be large; an effect the other way counts as inactive or inconclusive.
# What was measured:
# W2 = assay: qHTS profiling for inhibitors of Plasmodium falciparum proliferation (AID 504749); further: nearly all actives have a fitted effect of over 60% in size; further: potency means the concentration at half of the fitted maximal effect; settings: P. falciparum in erythrocytes, SYBR Green DNA, 72 h; series mostly up to 28.7 µM
# Method in brief: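 SYBR Green fluorescence (ex 485 nm, em 535 nm) reports parasite DNA after 72 h compound exposure of infected red cells at 0.3% parasitemia, 2.5% hematocrit; signal normalized to 0.29 uM artemisinin and vehicle wells.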
# CRL-7250 = normal cell line; assay: Cytotoxic Profiling of Annotated Libraries Using Quantitative High-Throughput Screening (AID 1296008); settings: Five cell lines viability, CellTiter-Glo ATP luminescence, 48-72 h; max response: stronger effect = lower value; further: nearly all actives have a fitted effect of over 60% in size; further: potency means the concentration at half of the fitted maximal effect
# Method in brief: (§1)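 Cells exposed to compounds for 48 or 72 hr at 37 degrees Celsius. Viability read as ATP-coupled luminescence with CellTiter-Glo after 10 min at room temperature.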
# HaCat [1] = assay: as above; settings: Five cell lines viability, CellTiter-Glo ATP luminescence, 48-72 h; max response: stronger effect = lower value
# Method in brief: as §1
# KB-3-1 = assay: as above; settings: Five cell lines viability, CellTiter-Glo ATP luminescence, 48-72 h; max response: stronger effect = lower value
# Method in brief: as §1
# NIH3T3 [2] = assay: as above; settings: Five cell lines viability, CellTiter-Glo ATP luminescence, 48-72 h; max response: stronger effect = lower value
# Method in brief: as §1
# HACAT [3] = assay: qHTS assay to identify novel small-molecules to repurpose for Merkel cell carcinoma treatment (AID 1296009); settings: MCC and control cell lines, CellTiter-Glo viability, 72 h; at 44.8 µM (top of the series) unless noted; further: nearly all actives have a fitted effect of over 60% in size; further: potency means the concentration at half of the fitted maximal effect
# Method in brief: (§2)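 CellTiter-Glo luminescence after 72 hr compound exposure at 37 degree celsius gave cell viability. Libraries NPC and MIPE were run as 8- and 11-point dose responses; RLUs normalized to DMSO (negative) and no-cell (cytotoxicity) controls.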
# MCC-13 = assay: as above; settings: MCC and control cell lines, CellTiter-Glo viability, 72 h; series mostly up to 46 µM
# Method in brief: as §2
# MCC-26 = assay: as above; settings: MCC and control cell lines, CellTiter-Glo viability, 72 h; series mostly up to 46 µM
# Method in brief: as §2
# MKL-1 = assay: as above; settings: MCC and control cell lines, CellTiter-Glo viability, 72 h; series mostly up to 46 µM
# Method in brief: as §2
# MKL-2 = assay: as above; settings: MCC and control cell lines, CellTiter-Glo viability, 72 h; series mostly up to 46 µM
# Method in brief: as §2
# NIH3T3 [4] = assay: as above; settings: MCC and control cell lines, CellTiter-Glo viability, 72 h; at 44.8 µM (top of the series)
# Method in brief: as §2
# UISO = assay: as above; settings: MCC and control cell lines, CellTiter-Glo viability, 72 h; series mostly up to 46 µM
# Method in brief: as §2
# WaGa = assay: as above; settings: MCC and control cell lines, CellTiter-Glo viability, 72 h; series mostly up to 46 µM
# Method in brief: as §2
# C33A = assay: Primary qHTS to identify gynecologic anti-cancer compounds using libraries of approved drugs and bioactive compounds (AID 1345084); settings: Gynecologic cancer cell panel viability, ATPlite luminescence, 48 h; series mostly up to 57.5 µM; further: nearly all actives have a fitted effect of over 55% in size
# Method in brief: (§3)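 48 h compound exposure at 37 C, 5% CO2; five-point qHTS. ATPlite luminescence readout of cell ATP.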
# CAOV3 = assay: as above; settings: Gynecologic cancer cell panel viability, ATPlite luminescence, 48 h; series mostly up to 57.5 µM
# Method in brief: as §3
# CASKI = assay: as above; settings: Gynecologic cancer cell panel viability, ATPlite luminescence, 48 h; series mostly up to 57.5 µM
# Method in brief: as §3
# Es-2 = assay: as above; settings: Gynecologic cancer cell panel viability, ATPlite luminescence, 48 h; series mostly up to 57.5 µM
# Method in brief: as §3
# HeLa = assay: as above; settings: Gynecologic cancer cell panel viability, ATPlite luminescence, 48 h; series mostly up to 57.5 µM
# Method in brief: as §3
# HEK293 = assay: Cytotoxic Profiling of Annotated Libraries Using Quantitative High-Throughput Screening (AID 1296008); settings: Five cell lines viability, CellTiter-Glo ATP luminescence, 48-72 h; max response: stronger effect = lower value; further: nearly all actives have a fitted effect of over 60% in size; further: potency means the concentration at half of the fitted maximal effect
# Method in brief: as §1
smiles,measurement,setting,value
O=C(CN1CCN(Cc2ccc3c(c2)OCO3)CC1)N1c2ccccc2Sc2ccccc21,Potency,W2,6.01 µM (active)
same,max response,CRL-7250,-6.96%
same,outcome,HaCat [1],inactive
same,max response,KB-3-1,6.91%
same,outcome,NIH3T3 [2],inactive
same,outcome,HACAT [3],inactive
same,Potency,MCC-13,inactive
same,Potency,MCC-26,inactive
same,Potency,MKL-1,inactive
same,Potency,MKL-2,inactive
same,outcome,NIH3T3 [4],inactive
same,Potency,UISO,inactive
same,Potency,WaGa,inactive
same,Potency,C33A,inactive
same,Potency,CAOV3,inactive
same,Potency,CASKI,inactive
same,Potency,Es-2,inactive
same,Potency,HeLa,inactive
Cc1ncc(CO)c(C=O)c1O,Potency,W2,inactive
same,max response,CRL-7250,-16.1%
same,max response,HEK293,-65.4%
same,max response,NIH3T3 [2],-38.1%
same,Potency,MCC-13,inactive
same,Potency,MCC-26,inactive
same,Potency,MKL-1,inactive
same,Potency,MKL-2,inactive
same,Potency,UISO,inactive
same,Potency,WaGa,inactive
same,Potency,C33A,inactive
same,Potency,CAOV3,inactive
same,Potency,CASKI,inactive
same,Potency,Es-2,inactive
same,Potency,HeLa,inactive
CC1CCc2c(N3CCC(O)CC3)c(F)cc3c(=O)c(C(=O)O)cn1c23 (stereo not drawn),max response,CRL-7250,-8.92%
same,max response,HaCat [1],-5.2%
same,max response,KB-3-1,15%
same,max response,NIH3T3 [2],-20%
same,Potency,MCC-13,inactive
same,Potency,MCC-26,inactive
same,Potency,MKL-1,inactive
same,Potency,MKL-2,inactive
same,Potency,UISO,inactive
same,Potency,WaGa,inactive
same,Potency,C33A,inactive
same,Potency,CAOV3,inactive
same,Potency,CASKI,inactive
same,Potency,Es-2,inactive
same,Potency,HeLa,inactive
OC(C#CCN1CCCC1)(c1ccccc1)c1ccccc1,Potency,W2,2.13 µM (active)
same,outcome,CRL-7250,inactive
same,outcome,HaCat [1],inactive
same,max response,KB-3-1,0.398%
same,max response,NIH3T3 [2],-3.64%
same,outcome,HACAT [3],inactive
same,Potency,MCC-13,inactive
same,Potency,MKL-1,inactive
same,Potency,MKL-2,inactive
same,Potency,UISO,inactive
same,Potency,WaGa,inactive
same,Potency,C33A,inactive
same,Potency,CAOV3,inactive
same,Potency,CASKI,inactive
same,Potency,Es-2,inactive
same,Potency,HeLa,inactive
COc1cc(C)nc(-n2nc(C)cc2OC)n1,Potency,W2,inactive
same,max response,CRL-7250,-9.05%
same,max response,HEK293,-7.38%
same,outcome,NIH3T3 [2],inactive
same,Potency,MCC-13,inactive
same,Potency,MCC-26,inactive
same,Potency,MKL-1,inactive
same,Potency,MKL-2,inactive
same,outcome,NIH3T3 [4],inactive
same,Potency,WaGa,inactive
same,Potency,C33A,inactive
same,Potency,CAOV3,inactive
same,Potency,CASKI,inactive
same,Potency,Es-2,inactive
same,Potency,HeLa,inactive
CCOC(=O)c1c(N)sc2c1CCN(Cc1ccccc1)C2,Potency,W2,4.78 µM (active)
same,Potency,CRL-7250,18.8 µM (active)
same,Potency,HEK293,11.9 µM (active)
same,Potency,MCC-13,inactive
same,Potency,MCC-26,inactive
same,Potency,MKL-2,3.76 µM (active)
same,Potency,WaGa,21.1 µM (active)
same,Potency,Es-2,inactive
same,Potency,HeLa,inactive
O=C(Nc1ccccc1)OCC(CN1CCCCC1)OC(=O)Nc1ccccc1 (stereo not drawn),max response,CRL-7250,-24%
same,outcome,HaCat [1],inactive
same,max response,KB-3-1,-1.56%
same,max response,NIH3T3 [2],-10.2%
same,outcome,HACAT [3],inactive
same,Potency,MCC-13,inactive
same,Potency,MCC-26,inactive
same,Potency,MKL-1,inactive
same,Potency,MKL-2,inactive
same,Potency,WaGa,inactive
same,Potency,C33A,inactive
same,Potency,CASKI,inactive
same,Potency,Es-2,inactive
same,Potency,HeLa,inactive
CCCCCCCCCCC[C@@H](C[C@@H]1OC(=O)[C@H]1CCCCCC)OC(=O)[C@H](CC(C)C)NC=O,outcome,CRL-7250,inactive
same,outcome,HaCat [1],inactive
same,max response,KB-3-1,-9.82%
same,max response,NIH3T3 [2],1.98%
same,outcome,HACAT [3],inactive
same,Potency,MCC-13,inactive
same,Potency,MKL-1,inactive
same,Potency,MKL-2,inactive
same,Potency,UISO,inactive
same,Potency,WaGa,inactive
same,Potency,C33A,inactive
same,Potency,CAOV3,inactive
same,Potency,CASKI,inactive
same,Potency,Es-2,inactive
same,Potency,HeLa,inactive
CC[N+](C)(CC)CCOC(=O)C(O)(c1ccccc1)C1CCCCC1 (stereo not drawn),max response,CRL-7250,-11.2%
same,outcome,HaCat [1],inactive
same,max response,KB-3-1,5.15%
same,max response,NIH3T3 [2],-5.74%
same,outcome,HACAT [3],inactive
same,Potency,MCC-13,inactive
same,Potency,MCC-26,inactive
same,Potency,MKL-1,inactive
same,Potency,MKL-2,inactive
same,Potency,UISO,inactive
same,Potency,WaGa,inactive
same,Potency,C33A,inactive
same,Potency,CASKI,inactive
same,Potency,Es-2,inactive
same,Potency,HeLa,inactive
CC(C)NCC(O)c1ccc2ccccc2c1 (stereo not drawn),Potency,W2,1.9 µM (active)
same,max response,CRL-7250,3.16%
same,outcome,HaCat [1],inactive
same,max response,KB-3-1,-2.59%
same,outcome,NIH3T3 [2],inactive
same,outcome,HACAT [3],inactive
same,Potency,MCC-13,inactive
same,Potency,MCC-26,inactive
same,Potency,MKL-1,inactive
same,Potency,MKL-2,inactive
same,outcome,NIH3T3 [4],inactive
same,Potency,UISO,inactive
same,Potency,WaGa,inactive
same,Potency,C33A,inactive
same,Potency,CAOV3,inactive
same,Potency,CASKI,inactive
same,Potency,Es-2,inactive
same,Potency,HeLa,inactive
CN1CCN(c2c(F)cc3c(=O)c(C(=O)O)cn4c3c2SCC4)CC1,max response,CRL-7250,-2.29%
same,outcome,HaCat [1],inactive
same,max response,KB-3-1,-15.8%
same,max response,NIH3T3 [2],-3.6%
same,outcome,HACAT [3],inactive
same,Potency,MCC-13,inactive
same,Potency,MKL-1,inactive
same,Potency,MKL-2,inactive
same,Potency,UISO,inactive
same,Potency,WaGa,inactive
same,Potency,C33A,inactive
same,Potency,CASKI,inactive
same,Potency,Es-2,inactive
same,Potency,HeLa,inactive
C=C[C@@]1(C)CC(=O)[C@]2(O)[C@@]3(C)[C@@H](O)CCC(C)(C)[C@@H]3[C@H](O)[C@H](OC(C)=O)[C@@]2(C)O1,Potency,W2,inactive
same,max response,CRL-7250,2.74%
same,max response,HEK293,-3.5%
same,Potency,MCC-13,inactive
same,Potency,MKL-1,inactive
same,Potency,MKL-2,inactive
same,Potency,UISO,inactive
same,Potency,WaGa,inactive
same,Potency,C33A,inactive
same,Potency,CAOV3,inactive
same,Potency,CASKI,inactive
same,Potency,Es-2,inactive
same,Potency,HeLa,inactive
C[C@@H](O)[C@H]1C(=O)N2C(C(=O)O)=C(S[C@@H]3CN[C@H](CNS(N)(=O)=O)C3)[C@H](C)[C@H]12,Potency,W2,inactive
same,max response,CRL-7250,-1.21%
same,outcome,HaCat [1],inactive
same,max response,KB-3-1,7.85%
same,max response,NIH3T3 [2],3.07%
same,outcome,HACAT [3],inactive
same,Potency,MCC-13,inactive
same,Potency,MCC-26,inactive
same,Potency,MKL-1,inactive
same,Potency,MKL-2,inactive
same,Potency,UISO,inactive
same,Potency,WaGa,inactive
same,Potency,C33A,inactive
same,Potency,CASKI,inactive
same,Potency,Es-2,inactive
same,Potency,HeLa,inactive
